# Assay results taken from PubChem BioAssay.
# Records with an inconclusive call do not appear. A number with no mark means an inactive call. The source made the active and inactive calls.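 Rule for the calls: active = cell viability at or below a set limit in both duplicate runs, the limit being the all-compound median minus 4 SD (cut at about 23% in these data, passing the limit was not always enough); inconclusive = no clear call, values can overlap the other calls; inactive = the rest.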
# Assay: growth suppression of beta-catenin knockout HCT116, pilot screen, human colon tumor cells (AID 823);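 note: 0% = wells killed by 20 µM Hyamine and 100% = untreated DMSO cell wells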
# Conditions: CellTiter-Glo, 60 h, at 10 µM, active compounds read low
row,Structure (SMILES),viability
1,Cc1ccc(S(=O)(=O)NCC(=O)N2CCOCC2)cc1,103%
2,COc1ccc(Cl)cc1C(=O)Nc1cc(=O)n(C)c(=O)n1C,102%
3,CCc1noc2c1/C(=N\O)CC(c1ccccc1)C2 (stereo unspecified),83.3%
4,CN(CC1CCCO1)S(=O)(=O)c1ccc(C(=O)Nc2nc(-c3ccccn3)cs2)cc1 (stereo unspecified),18.5% (active)
5,Cc1csc(NC(=O)C2CCCN(S(=O)(=O)c3cccnc3)C2)n1 (stereo unspecified),104%
6,O=C(NCCn1ccc2ccccc21)c1ccc(S(=O)(=O)N2CCOCC2)cc1,101%
7,COCCOC(=O)C1=C(C)NC(=O)NC1c1c(F)cccc1Cl (stereo unspecified),106%
8,CN(CC(=O)NC1CCCc2ccccc21)S(=O)(=O)c1ccc2c(c1)c(=O)n(C)c(=O)n2C (stereo unspecified),95.3%
9,Cc1ccc2oc(=O)c3cnn(CC(=O)NC4CCCCC4C)c3c2c1 (stereo unspecified),95.1%
10,Cc1nc(-c2ccc(S(=O)(=O)N3CCCCCC3)cc2)cs1,90.8%
11,FC(F)(F)C12CC(c3ccccc3)=NCCN1CCN2 (stereo unspecified),102%
12,CCCCCN=C(C)c1c(O)c2ccccc2oc1=O,94.8%
13,CC1=C(C(=O)Nc2ccccc2C)C(c2ccccc2)NC(=O)N1 (stereo unspecified),97.9%
14,C/C(=C1\SC(N2CCOCC2)=NC1=O)c1ccccc1,97%
15,N#CC1=C(N)Oc2n[nH]c(-c3ccccc3)c2C1c1cccc(OC(=O)N2CCOCC2)c1 (stereo unspecified),97.6%
16,Cn1c(Cn2c(=O)sc3ccccc32)nnc1SCC(=O)NC1CCCCC1,97.6%
